In ChEMBL document CHEMBL3433997, “St. Jude Leishmania screening dataset” (2016):

Experiments:
Type in all cases: functional
[1] = target: Solute carrier family 2, facilitated glucose transporter member 1 (Homo sapiens) (UniProt P11166); assay: ST_JUDE_LEISH: Cytotoxicity at 2uM final concentration against transgenic Leishmania Mexicana promastigotes LmGLUT1 that are glucose transport deficient and complemented with the human glucose transporter GLUT1. Activity is measured by DNA content using SYBR green in vitro
[2] = target: Hexose transporter 1 (Plasmodium falciparum) (UniProt O97467); assay: ST_JUDE_LEISH: Cytotoxicity at 2uM final concentration against transgenic Leishmania Mexicana promastigotes LmPfHT that are glucose transport deficient and complemented with the Plasmodium falciparum hexose transporter. Activity is measured by DNA content using SYBR green in vitro
[3] = target: Glucose transporter (Leishmania mexicana) (UniProt O61059); assay: ST_JUDE_LEISH: Cytotoxicity at 2uM final concentration against transgenic Leishmania Mexicana promastigotes LmGT2 that are glucose transport deficient and complemented with the L. Mexicana glucose transporter 2. Activity is measured by DNA content using SYBR green in vitro

Sequence of Solute carrier family 2, facilitated glucose transporter member 1 (Homo sapiens) (P11166 whole entry): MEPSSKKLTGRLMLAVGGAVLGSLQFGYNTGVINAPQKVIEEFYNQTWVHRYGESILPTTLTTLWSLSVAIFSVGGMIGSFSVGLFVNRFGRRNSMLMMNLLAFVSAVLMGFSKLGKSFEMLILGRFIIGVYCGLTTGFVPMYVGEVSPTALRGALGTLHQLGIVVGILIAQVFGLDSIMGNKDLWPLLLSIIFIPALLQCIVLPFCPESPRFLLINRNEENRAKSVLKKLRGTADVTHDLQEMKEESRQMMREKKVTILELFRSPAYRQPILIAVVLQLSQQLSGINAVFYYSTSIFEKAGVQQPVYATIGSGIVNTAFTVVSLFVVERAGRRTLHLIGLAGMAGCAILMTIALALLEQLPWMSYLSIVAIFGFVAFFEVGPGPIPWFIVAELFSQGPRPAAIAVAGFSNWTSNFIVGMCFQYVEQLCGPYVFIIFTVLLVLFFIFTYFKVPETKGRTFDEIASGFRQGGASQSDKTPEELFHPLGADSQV

| Structure (SMILES) | inhibition [1] [%] | inhibition [2] [%] | inhibition [3] [%] |
| --- | --- | --- | --- |
| c1cc(CN2CCCCC2)cc(-c2cccc(-c3nc4ccccc4[nH]3)c2)c1 | 1.27 | 2.94 | -0.15 |
| c1ccc(-c2cc(NCc3cccc4ccccc34)c3[nH]ncc3n2)cc1 | 5.11 | 5.96 | 6.54 |
| COc1ccc(CNC(=O)NC2CCN(c3ccnc(Nc4cc(OC)c(OC)c(OC)c4)n3)C2)cc1 (stereo not given) | 1.55 | 5.45 | -1.15 |
| Cc1cc(C)cc(OCC(O)CN(Cc2cc(Cl)cc(Cl)c2)C(=O)Nc2ccc(Cl)cc2)c1 (stereo not given) | 0.89 | -0.94 | -0.48 |
| O=C(NC1CCCc2ccccc21)[C@@H]1CCCN1C(=O)c1ccc(O)c(-c2cccc([N+](=O)[O-])c2)c1 (stereo not given in full) | 2.69 | 1.92 | 2.82 |
| FC(F)(F)c1ccc(CSc2ccc3nnc(-c4ccccn4)n3n2)cc1 | 9.17 | 9.71 | 7.64 |
| COc1ccc2nccc(CCN3CC(O)C(CNCc4ccc5c(n4)NC(=O)CS5)C3)c2n1 (stereo not given) | 3.43 | 3.49 | 4.07 |
| Cc1ccnc2nc(C(=O)Nc3cc(Cl)ccc3N3CCOCC3)nn12 | 5.13 | 5.74 | 5.36 |
| Cc1nc(-c2ccc(-c3ccc(NC(=O)c4coc5ccc(N6CC(C)NC(C)C6)cc45)cc3)c(C)c2)no1 (stereo not given) | 3.42 | 5.16 | 6.24 |
| Clc1cc(Nc2ccnc3ccc(Br)cc23)ccc1Oc1ccc(Cl)c2ccccc12 | 3.45 | 3.8 | 2.81 |
| CCCCCCCCNCC(O)c1cc(-c2ccc(Cl)cc2)nc2cc(C)ccc12 (stereo not given) | 3.01 | -0.38 | -1.09 |
| COc1ccc(C2CCN(CCCCNC(=O)c3ccc(NC(=O)c4ccc(Cl)cc4)cc3)CC2)c(OC)c1 | 6.64 | 5.21 | 3.22 |
| Cn1nc(-c2ccc(CNC3CCc4ccccc43)cc2)c2cnc(NCCCN3CCCC3)nc21 (stereo not given) | 7.46 | 13.8 | 8.91 |
| c1ccc(-c2nc(NCCCn3ccnc3)cc(-c3ccncc3)n2)cc1 | 3.22 | 4.55 | 1.25 |
| COc1ccc(OC)c(-c2cccc(-c3cccc(NC(=O)c4ccc([N+](=O)[O-])o4)c3)n2)c1 | 6.43 | 9.55 | 3.3 |
| CCC(C)(C)c1ccc(Oc2ccc(NC(=O)Nc3ccc(Cl)c(Cl)c3)cc2)cc1 | 1.75 | 1.24 | 1.26 |
| CC(=O)Nc1nc(C(=O)Nc2cccc(-c3ccc(-c4nc5cccc(C)c5[nH]4)cc3)c2)cs1 | 8.06 | 7.51 | 6.75 |
| Cc1cccn2c(=O)c3cc(C(=O)NCCN4CCOCC4)c(=N)n(CCc4ccccc4)c3nc12 | -0.34 | 2.09 | 0.41 |
| CC(C)c1ccc(CN2CCC(NC(=O)c3ccc(-c4ccccc4F)s3)CC2)cc1 | 0.51 | 0.39 | -1.39 |
| O=C(/C=C/c1ccc(Cl)c(Cl)c1)NCCCCCN1CCC(NC(=S)Nc2ccc(Cl)cc2)CC1 | 9.42 | 8.02 | 6.39 |
| CCCCCCN1CCC(NCc2cccc(C#N)c2)CC1 | 0.29 | 0.77 | 2.03 |
| Clc1ccc(CNc2ccnc(NCCc3coc4ccccc34)n2)c(Cl)c1 | 5.99 | 6.11 | 0.66 |
| O=[N+]([O-])c1ccc(N/C(=N\c2ccccc2Br)NCCOc2ccccc2)c(O)c1 | 0.7 | -0.42 | -2.35 |
| COC(=O)c1ccc2[nH]cc(C3CCN(CCC4CCN(C(=O)/C=C/c5ccc(Cl)c(Cl)c5)CC4)CC3)c2c1 | 6.59 | 4.72 | 5.91 |

| Structure (SMILES) | inhibition [1] [%] | inhibition [2] [%] | inhibition [3] [%] |
| --- | --- | --- | --- |
| CC(=O)Nc1ncc(C(=O)Nc2cccc(-c3cccc(-c4nc5ccccc5[nH]4)c3)c2)s1 | 1.58 | 1.44 | 6.64 |
| CCCCCCOc1ccc(C(=O)NCCC2CCN(CCCCCNC(=O)C=Cc3ccc(Cl)c(Cl)c3)CC2)cc1 | -0.8 | -0.99 | -0.17 |
| CCc1cn2c3c(cc(C(=O)N[C@@H](Cc4cccc(Cl)c4)[C@H](O)CNC4CCCCC4)cc13)N(C)S(=O)(=O)CC2 | -0.29 | 1.09 | -0.36 |
| COc1cc(C(=O)Nc2cccc(-c3cn4ccc(C)cc4n3)c2)cc(OC)c1OC | 17.1 | 8.22 | 6.63 |
| O=C(NCCCCN1CCN(c2cccc3c2CCCC3)CC1)c1ccc(NC(=O)c2ccc(Cl)cc2)cc1 | 3.35 | 1.45 | 1.92 |
| Cc1ccc(Cl)cc1NC(=O)c1c(-c2ccccc2Cl)noc1C | -0.47 | -1.54 | -0.61 |
| CN1CCC(N2CCN(Cc3ccc(-c4ccc(-c5nc6ccccc6[nH]5)s4)cc3)CC2)CC1 | 8.42 | 8.75 | 5.9 |
| Clc1nc(Cl)c2c(ccn2Cc2ccccc2)n1 | 1.47 | 0.9 | 2.54 |
| CC(=O)Nc1nc(C(=O)Nc2ccc(-c3ccc(-c4nc5cccc(C)c5[nH]4)cc3)cc2)cs1 | 10.7 | 9.18 | 6.38 |
| O=C(Cn1c(SCc2cccc(F)c2F)cc(=O)c2ccccc21)N(CCCn1ccnc1)Cc1ccc(-c2ccc(C(F)(F)F)cc2)cc1 | 3.11 | 1.44 | 2.6 |
| CCOC(=O)C(C(C)=O)C(c1ccccc1)C(C(C)=O)C(=O)OCC (stereo not given) | 3.08 | 4.69 | 0.94 |
| CN(C)CCCNCc1cn(S(=O)(=O)c2ccccc2Cl)c2ccccc12 | 5.36 | 5.25 | 7.6 |
| Cc1c(-c2cccc(NC(=O)C(C)(C)Oc3ccc(Cl)cc3)c2)nc2ncccn12 | -0.94 | -1.86 | -3.03 |
| Cc1ccc(CN2CCC(C(=O)Nc3ccc(-c4cc5ccccc5[nH]4)cc3)CC2)o1 | 17.3 | 9.24 | 4.6 |
| Cc1cccc2nc(-c3cccc(-c4ccc(NC(=O)CS(C)(=O)=O)cc4)c3)[nH]c12 | -0.47 | 3.33 | 3.81 |
| CC1=NN(c2ccc(C)c(C)c2)C(=O)C1=NNc1cccc(-c2cccc(NC(=O)OC(C)(C)C)c2)c1O | 1.48 | 1.44 | 0.04 |
| CC(=O)Nc1cccc(C(=O)Nc2cccc(-c3cccc(-c4nc5cc(F)ccc5[nH]4)c3)c2)c1 | 3.73 | 3.51 | 7.22 |
| CC(C)NCc1ccc(-c2ccc(NS(=O)(=O)c3cccc4cccnc34)cc2)cc1 | 16.1 | 14.5 | 12.7 |
| O=c1cc(NCCCNCc2cccc(I)c2)[nH]c2ccccc12 | 0.98 | 0.27 | -0.58 |
| Cc1nc(NCc2ccccc2)cc(Nc2cc(NCc3ccccc3)nc(C)n2)n1 | 4.26 | 3.76 | 1.98 |
| NCCNS(=O)(=O)c1ccc(-c2ccnc3[nH]c(-c4ccncc4)cc23)cc1 | 0.72 | 1.19 | 0.62 |
| Cc1cc(N[C@@H](Cc2ccccc2)C(=O)NC2CCCC2)nc(NCC2CCCCC2)n1 | 3.03 | 3.67 | 0.45 |
| COc1ccc2nc(C)cc(Nc3ccc(Oc4ccc(Cl)c5ccccc45)c(Cl)c3)c2c1 | 12.8 | 10.2 | 5.43 |
| O=C(NCCc1ccccc1)c1cc(-c2cccnc2)cnc1NCC1CC1 | 3.62 | 6.01 | 1.98 |

| Structure (SMILES) | inhibition [1] [%] | inhibition [2] [%] | inhibition [3] [%] |
| --- | --- | --- | --- |
| CC(=O)c1ccc(N2CCN(C(=O)Nc3ccc(Cl)cc3)CC2)cc1 | 9.4 | 7.37 | 8.94 |
| CC(CON1C(N)=NC(N)=NC1(C)C)Cc1ccc(Cl)cc1Cl (stereo not given) | -0.6 | -1.29 | -0.29 |
| CN(C)CCCOc1ccc(CNCc2cccc(Oc3ccc(Cl)cc3)c2)cc1 | 6.24 | 2.32 | 3.82 |
| COc1ccc(CC(=O)NC(CCN2CCC3(CC2)CN(S(C)(=O)=O)c2ccccc23)c2ccc(Cl)c(Cl)c2)cc1OC (stereo not given) | 3.24 | 3.56 | 2.27 |
| COc1cc2c(C3CCN(CC4CCC(NC(=O)/C=C/c5ccc(Cl)c(Cl)c5)CC4)CC3)c[nH]c2cn1 (stereo not given) | 9.19 | 8.02 | 7.96 |
| COc1ccc2nc3cc(Cl)ccc3c(NCCc3ccccc3)c2c1 | 1.15 | 1.24 | -0.37 |
| Cc1cccc2nc(-c3ccc(-c4cccc(NC(=O)CCc5c[nH]cn5)c4)cc3)[nH]c12 | 0.1 | 1.46 | 2.35 |
| CC(=O)NCCNc1cc(N2CCc3ncnc(Nc4ccc(OCc5c(F)cccc5F)c(Cl)c4)c3C2)ncn1 | 0.69 | 1.6 | 1.84 |
| CC1(C)N=C(NC(=O)c2cc([N+](=O)[O-])cc([N+](=O)[O-])c2)N=C(N)N1OCc1cccc2ccccc12 | -1.97 | -0.29 | -0.37 |
| COc1ccc(CN2CCN(CC(=O)Nc3cc(Cl)ccc3-n3cncn3)CC2)cc1F | -1.01 | 1.82 | -0.67 |
| COc1cccc(CNC(=O)c2cc(CNCc3ccccc3)ccc2-c2cccc(CNCc3ccc(-c4ccccc4)cc3)c2)c1 | 3.83 | 4.88 | 6.21 |
| S=C(NCCN1CCOCC1)Nc1ccccc1 | -1.94 | 0.47 | 0.17 |
| Cc1ccc(C)c2c1[nH]c1ccc(C3=NCCN3)cc12 | 0.89 | 1.39 | 1.4 |
| N#Cc1ccc(-c2ccc(C(=O)NC3CCN(CCN4CCC(c5cn(CCOC6CCCCO6)c6ccccc56)CC4)CC3)cc2)cc1 (stereo not given) | 14.4 | 6.81 | 21.2 |
| COC(=O)COc1cc(C(=O)NCCCCN2CCC(c3ccc4c(c3OC)CCCC4)CC2)ccc1-c1ccc(Cl)cc1 | 3.39 | 2.65 | 1.4 |
| O=C(Cc1ccc[n+]([O-])c1)Nc1ccc(-c2cccc(-c3nc4cc(C(F)(F)F)ccc4[nH]3)c2)cc1 | 1.49 | 1.61 | -0.42 |
| COc1ccccc1C1CCN(C2CCC(NC(=O)/C=C/c3cccc(Cl)c3F)CC2)CC1 (stereo not given) | 10.5 | 1.32 | 3.14 |
| NC(=O)C1CCN(Cc2ccc(-c3cccc(-c4nc5cc(F)ccc5[nH]4)c3)cc2)CC1 | -0.89 | -0.57 | -1.49 |
| CN(C)c1ccc(CN2CCC(NC(=O)c3ccc(-c4ccc(N(C)C)cc4)s3)CC2)cc1 | 1.4 | -0.22 | -0.4 |
| N#Cc1ccccc1C1CCN(C2CCC(Nc3cc(-c4cccnc4)ccn3)CC2)CC1 (stereo not given) | 2.02 | 1.09 | 2.26 |
| Cc1cc(N[C@@H](Cc2ccccc2)C(=O)NCc2cccc(F)c2)nc(NCCCOC(C)C)n1 | 0.45 | 1.37 | 1.72 |
| Clc1ccccc1CN1CCC(NCc2cccc(-n3ccnc3)c2)CC1 | 2.64 | -1.07 | 1.16 |
